High-throughput results from PubChem BioAssay.
TSHR agonist: TSH receptor (human) agonism; Potency, µM (doses to about 57.1 µM), usual class: activators; AID 926; P16473; 0.48% of 73,000 active; HEK293-CNG-TSHR cells (CNG channel as cAMP sensor), membrane potential dye, cAMP; active means well fitted activation curve with a large enough effect in the main read-out, with a control signal flat, not every such curve was filed as active; inconclusive means small, poorly fitted or top-dose-only effect, or a change in a side signal; inactive means no such curve, though single readings can be large or run the other way; reference of the percent scale not stated here;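 further: the control signal comes from parental cells without the receptor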
Target sequence (P16473 whole entry, looked up): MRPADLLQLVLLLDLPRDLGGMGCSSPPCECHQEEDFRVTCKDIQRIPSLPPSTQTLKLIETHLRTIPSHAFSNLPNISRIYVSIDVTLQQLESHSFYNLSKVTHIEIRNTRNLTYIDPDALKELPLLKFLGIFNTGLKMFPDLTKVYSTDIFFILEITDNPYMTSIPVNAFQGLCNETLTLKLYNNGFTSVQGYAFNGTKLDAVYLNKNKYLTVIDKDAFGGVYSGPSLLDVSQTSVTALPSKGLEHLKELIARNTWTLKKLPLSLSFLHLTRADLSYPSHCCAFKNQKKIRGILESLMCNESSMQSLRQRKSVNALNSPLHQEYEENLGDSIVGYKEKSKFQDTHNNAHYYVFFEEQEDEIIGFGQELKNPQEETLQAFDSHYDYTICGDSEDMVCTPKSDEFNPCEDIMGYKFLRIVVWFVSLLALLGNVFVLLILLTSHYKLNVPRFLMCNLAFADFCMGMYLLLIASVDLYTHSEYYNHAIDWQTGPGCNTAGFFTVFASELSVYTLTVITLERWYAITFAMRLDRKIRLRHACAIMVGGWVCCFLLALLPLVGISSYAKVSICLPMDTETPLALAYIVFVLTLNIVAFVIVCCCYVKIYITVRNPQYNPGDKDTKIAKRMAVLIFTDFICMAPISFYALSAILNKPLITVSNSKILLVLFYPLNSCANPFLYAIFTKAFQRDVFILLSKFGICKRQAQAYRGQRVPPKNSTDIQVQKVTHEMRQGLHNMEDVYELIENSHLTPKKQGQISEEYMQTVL
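HEK 293 cells stably expressing TSHR and a modified CNG channel, with CNG-only parental cells as counterscreen, were preloaded 60 min at room temperature with membrane potential dye containing 100 uM RO 20-1724. Compound exposure was 30 min, and depolarization was read as fluorescence at 590 nm.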
HEK293 cAMP ctrl: counter-screen for TSHR agonists: cAMP increase in parental HEK293; 2.5% of 73,000 active; parental HEK293 CNG cAMP sensor, membrane potential fluorescence; Potency, µM (top dose mostly 57.1 µM), actives largely listed as activators; active means well fitted activation curve with a large enough effect; inconclusive means small, poorly fitted or top-dose-only effect; inactive means no such curve, though single readings can be large or run the other way; further: nearly all actives have a fitted effect of over 55% in size
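Parental HEK 293 cells stably expressing a modified CNG channel (no TSHR) report cAMP rise as membrane depolarization. Membrane potential dye with 100 uM RO 20-1724 was loaded for 60 min at room temperature, then compound added for 30 min; fluorescence read at 590 nm.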
Numbers stand for hits; . = inactive; ? = inconclusive; / = no result shown; [ ] = remark or other dose. Hits are enriched below; roughly 2.9% of the tested compounds scored in any of these assays.

SMILES | TSHR agonist | HEK293 cAMP ctrl
Clc1ccc(OCCCc2nc(-c3cccnc3)no2)c(Cl)c1 | ? | 15.8µM
Cc1ccc(S(=O)(=O)N[C@H]2COC(=O)[C@H](C)COC(=O)C/C=C\[C@H]2C)cc1 | .[11.4 µM] | .[11.4 µM]
CS(=O)(=O)c1nc(-c2ccco2)cc(C(F)(F)F)n1 | . | .
N[C@@H](Cc1nn[nH]n1)C(=O)O | .[11.4 µM] | .[11.4 µM]
N#CCCn1c(=O)c(-c2ccc(Cl)cc2)nc2cnc(Nc3ccccc3)nc21 | . | .
c1csc(CCNc2ncnc3sc4c(c23)CCC4)c1 | ? | 20µM
CCOC(=O)c1oc2ccccc2c1CSc1nnnn1-c1ccccc1 | ? | 16µM
COc1ccc(N2CCN(C(=O)CSc3nnc(C)c(=O)[nH]3)CC2)cc1 | ? | 1.3µM
Clc1ccc(OCc2nnc(SCc3nc4ccccc4[nH]3)n2Cc2ccco2)cc1 | . | .
c1ccc(Cn2c(-c3cccs3)nc3nc4ccccc4nc32)cc1 | . | .
N#CCSc1ncnc2sc3c(c12)CCC3 | . | .
N#Cc1cccc(-c2cc(NCc3ccccc3)ncn2)c1 | . | .
COCCOC(=O)C1=C(C)NC2=C(C(=O)CC(C)(C)C2)C1c1cccnc1 (stereo unspecified) | . | .
CCn1ncc(Br)c1C(=O)Nc1cc(C(=O)OC)ccc1C(=O)OC | ? | 13µM
Cc1ccc2nc3nc4ccc[nH]c4cc3c2c1 | .[11.4 µM] | .[11.4 µM]
CS(=O)(=O)Nc1ccc(Nc2c3ccccc3nc3ccccc23)cc1 | .[11.4 µM] | .[11.4 µM]
Cc1ccc(C2C=C(c3ccc4c(c3)OCO4)Nc3ncnn32)cc1 (stereo unspecified) | / | .
CC(C)CNc1nc2ncnc(N)c2[nH]1 | .[11.4 µM] | .[11.4 µM]
N=C(N)S[C@H]1c2ccccc2-c2cc([N+](=O)[O-])ccc21 | .[11.4 µM] | .[11.4 µM]
COc1ccc(-c2cc(C(=O)N/N=C\c3cc(OC)c(OC)c(OC)c3)[nH]n2)cc1 | . | .
O=C1CCC(C(=O)Nc2cccc3ccccc23)N1 (stereo unspecified) | . | .
COc1ccc(-c2csc(N(CC3CCCO3)C(=O)c3cccs3)n2)cc1 (stereo unspecified) | ? | 16µM
CCNCCCNCCCCNCCCNCC | . | .
O=c1c(-c2cccs2)nc2cncnc2n1-c1ccccc1 | ? | 25µM
CCCOn1nnnc1-c1ccccc1 | . | .
SMILES | TSHR agonist | HEK293 cAMP ctrl
O=C(O)C(Cl)(c1ccccc1)c1ccccc1 | .[11.4 µM] | .[11.4 µM]
Cc1cccc2cc(C#N)c(N3CCN(C)CC3)nc12 | ? | 15.8µM
CCN(Cc1ccccc1)Cc1c(F)cccc1F | . | .
CC1(C)CC(=O)C(C(c2cccc(O)c2O)C2C(=O)CC(C)(C)CC2=O)C(=O)C1 | .[11.4 µM] | .[11.4 µM]
CCC(=O)Nc1nonc1-c1nc2ccccc2n1Cc1ccc(Cl)c(Cl)c1 | / | .
CCOC(=O)C1=C(C)Nc2nc(C)nn2C1c1ccc(OC)c(OC)c1 (stereo unspecified) | ? | 1.58µM
COc1ncc2nc(-c3cn(C)c4ccccc34)c(=O)n(CCc3ccccc3)c2n1 | . | .
COc1cc(N)c(Cl)cc1C(=O)N[C@H]1CCN(CCCOc2ccc(F)cc2)C[C@@H]1OC | ? | .
CCCNC(=O)OC[C@@H]1O[C@H](CCO/N=C2\c3cc(OC)ccc3O[C@H](c3cccc(OC)c3)[C@H]2O)C=C[C@@H]1Oc1ccc(OC)cc1 | .[11.4 µM] | .[11.4 µM]
CCC[C@@H]1C[C@@]1(CCC)[C@@H](NC(=O)Oc1ccccc1)c1ccc(C(=O)OC)cc1 | . | .
O=C(NCc1ccco1)C(c1cccs1)N(Cc1ccccc1)C(=O)Cn1nnc2ccccc21 (stereo unspecified) | ? | 10µM
O=C(O)CC[C@@H](NC(=O)c1ccccc1C(=O)O)C(=O)O | . | .
CN1CCN(CCCBr)CC1 | .[11.4 µM] | .[11.4 µM]
Cc1c2c(nc3c(C)cccc13)OC(C)C2 (stereo unspecified) | ? | 25µM
O=c1c(-c2cc(F)cc(F)c2)nc2cnc(N3CCNCC3)nc2n1-c1ccccc1 | . | .
CCOc1ccc(OCCSc2nnnn2C2CCCCC2)cc1 | ? | 20µM
CSCC[C@@H]1NC(=O)C/C=C\[C@@H](C)COC(=O)[C@H](C)COC1=O | .[11.4 µM] | .[11.4 µM]
Cc1ccc(S(=O)(=O)n2ccnc2)cc1C | ? | 20µM
COc1ccc(CC(=O)Nc2c3c(nn2-c2cccc(C)c2C)CS(=O)(=O)C3)cc1 | . | .
CCOC(=O)CSc1nc2c(sc(=S)n2Cc2ccco2)c(=O)n1-c1ccccc1 | ? | 1.3µM
Nc1nc(C(=O)O)c(N=Nc2ccccc2)c(=O)[nH]1 | .[11.4 µM] | .[11.4 µM]
NC(N)=N[C@H](CCC(=O)O)C(=O)O | . | .
CCOC(=O)c1[nH]c(C)c(C(=O)NC2CCCC2)c1C | ? | 25.1µM
COc1cccc(-c2nc(Cc3ccc(OC)c(OC)c3)no2)c1 | ? | 25µM
C=CCn1c(SCC(=O)NCC2CCCO2)nc2scc(-c3ccco3)c2c1=O (stereo unspecified) | . | .
SMILES | TSHR agonist | HEK293 cAMP ctrl
C[C@H](Oc1ccc(Oc2cnc3ccc(Cl)cc3n2)cc1)C(=O)O | .[11.4 µM] | .[11.4 µM]
O=C(Nc1cccc2cccnc12)[C@@H]1[C@@H](C(=O)O)[C@H]2CC[C@@H]1O2 | .[11.4 µM] | .[11.4 µM]
CN(C)CCN(Cc1cccs1)c1ccccn1 | . | .
C[C@@H](CN1CCC(Cc2ccccc2)CC1)[C@H](O)c1ccc(O)cc1 | . | .
CCCCNC(=O)c1sc2nc(C)cc(COC)c2c1-n1cccc1 | ? | 16µM
COc1cccc(C(=O)CSc2nnc(-c3cc(OC)c(OC)c(OC)c3)o2)c1 | / | .
CC(C)Cn1c(SCC(=O)NC(=O)NC2CCCC2)nc2ccccc21 | ? | 31.6µM
O=C(Nc1cccc2ccccc12)OC1C=CS(=O)(=O)C1 (stereo unspecified) | ? | 31.6µM
Cc1ccc(Nc2ncnc3nc[nH]c23)cc1Cl | ? | 25µM
O=C1C2=CC[C@@H]3C(=O)N(c4ccc(F)cc4F)C(=O)[C@H]3[C@H]2[C@H](O)[C@H]2O[C@H]12 | .[11.4 µM] | .[11.4 µM]
Cc1cccc(C(=O)O)c1C[C@H]1NCC[C@H]2c3ccccc3N[C@@H]12 | .[11.4 µM] | .[11.4 µM]
O=C(Nc1nccs1)c1ccc(S(=O)(=O)NCc2cccs2)cc1 | . | .
O=c1cc(CSc2ccc(Cl)cc2)nc2nc[nH]n12 | ? | 10µM
CSc1nc(N2CCOCC2)c2c3c(sc2n1)CCC3 | . | .
O=c1cnc2cncnc2n1Cc1ccccc1 | 25µM | .
Nc1nc(-c2ccc(Cl)cc2)nn1C(=O)c1cccnc1 | . | .
CSc1nc(SCC(=O)NCc2ccco2)c2c3c(sc2n1)CN(C)CC3 | . | .
C[C@@H](NC(=O)C1(N)CCCC1)C(=O)O | .[11.4 µM] | .[11.4 µM]
COCCCNC(=O)CS(=O)(=O)Cc1nc(-c2cccc(OC)c2)oc1C | . | .
Fc1ccc(Cn2nnc(-c3ccc(CN4CCOCC4)cc3)n2)cc1 | . | .
Cc1ccc(-n2ncc(C#N)c2/N=C/N2CCCCCC2)cc1 | ? | 32µM
